# PMC7819943, “Rice protein-binding microarrays: a tool to detect cis-acting elements near promoter regions in rice”
# In all, about 68,000 sequences were measured (“fluorescence intensity (a.u.)”: median about 9,100, highest 2% from about 16,000 on). This excerpt belongs to a sample that is enriched for the highest values.
# Biological target: OsWRKY34 (Oryza sativa, UniProt Q0JBA9 1-250)
# Assay: protein-binding microarray (RPBM); PBS, 2% BSA, 51.3 ng/ul salmon testes DNA, 50 uM zinc acetate, 200 nM TF, 25 C, 1 h; high values mean tight binding
# Details: protein: recombinant; tags: N-terminal polyhistidine and DsRed monomer fusion (pET32a); label: CyDye5-dUTP incorporated in the synthesized complementary strand; 3' TTTTT single-stranded linker to array surface; dsDNA, one strand shown
# Outline: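 Per-feature fluorescence intensity (arbitrary units), read on an Axon 4000B scanner, is the binding signal. Transcription factors carrying an N-terminal polyhistidine tag and DsRed fusion were expressed in E. coli BL21-CodonPlus and purified on Ni–NTA. A custom Agilent array, made double-stranded by primer extension with Cy5-dUTP and blocked with 2% BSA, was incubated with 200 nM protein in PBS, 2% BSA, salmon testes DNA and 50 µM zinc acetate at 25 °C for 1 h and then washed.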
# OsWRKY34, sequence (Q0JBA9 entry or part of it): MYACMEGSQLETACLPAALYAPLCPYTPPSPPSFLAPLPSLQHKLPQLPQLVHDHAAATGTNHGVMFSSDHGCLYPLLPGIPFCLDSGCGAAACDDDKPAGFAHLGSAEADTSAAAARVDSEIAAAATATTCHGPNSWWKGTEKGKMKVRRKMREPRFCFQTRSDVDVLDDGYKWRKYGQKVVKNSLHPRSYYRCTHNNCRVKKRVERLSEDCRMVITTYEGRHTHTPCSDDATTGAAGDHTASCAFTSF
row,Sequence,binding signal
1,GTCATTGTTTGGAGTGGAGTTTTGCTTAGATTAATCTGTCCGGAGTCACCTAGTGCAG,8860 fluorescence intensity (a.u.)
2,TAGGGAGGGTTGTGGGGAGGGGAGCTGTGGCCGCAATGTCCGGAGTCACCTAGTGCAG,19400 fluorescence intensity (a.u.)
3,TTGTACACTTATGATTTCCTATTTTTGCATATGATTTTGTCGGAGTCACCTAGTGCAG,8050 fluorescence intensity (a.u.)
4,CCTTTTGTTTTTGGGGCTTGTAGTTTTTGGAAATTTGGGGCGGAGTCACCTAGTGCAG,18300 fluorescence intensity (a.u.)
5,GCAGCATCACTCCATGTTCTCTCTTCCTACTCTCCATACTCGGAGTCACCTAGTGCAG,16800 fluorescence intensity (a.u.)
6,AAGAAATCTTCCCTGTCCTACCTTTTCTTCTCACTGTATGCGGAGTCACCTAGTGCAG,8860 fluorescence intensity (a.u.)
7,CGATTTCGACCAATCTAGCCGCTATGTGCACTCCTTTTCCCGGAGTCACCTAGTGCAG,12100 fluorescence intensity (a.u.)
8,TTAGATGTGGCCAGTTTTGATTTCTAGCTTATAGGATCGTCGGAGTCACCTAGTGCAG,9000 fluorescence intensity (a.u.)
9,TTAACTGCAACCATAAGTTTCTGCGCCTAACTTTGATCGTCGGAGTCACCTAGTGCAG,8850 fluorescence intensity (a.u.)
10,TTACAAACAAAAACTCAAAATCCCTTATATTTTGGGACAGCGGAGTCACCTAGTGCAG,64700 fluorescence intensity (a.u.)
11,CCATGGCGGGGTGTATTGTTGTTGTATTTGGGGTTCTGGTCGGAGTCACCTAGTGCAG,19200 fluorescence intensity (a.u.)
12,ACTTGCCTTGTTTCTTGTTCTTGTTCATTTCGACCGTTGTCGGAGTCACCTAGTGCAG,17100 fluorescence intensity (a.u.)
13,CTGCTCGGAGCACACACAACCACCACTCACCACCAACATGCGGAGTCACCTAGTGCAG,9280 fluorescence intensity (a.u.)
14,GATGGCTTCGATTTGCTGTGTTACTTCTTTTTTCTAGTTTCGGAGTCACCTAGTGCAG,16900 fluorescence intensity (a.u.)
15,CCTTGCCTAGTCGCTGCTGCTGTTTATAAATTTCAACTCCCGGAGTCACCTAGTGCAG,8810 fluorescence intensity (a.u.)
16,CCACCGCCCGCCGTCGTCTCTCTCTCTCTCTCTCTCTCTTCGGAGTCACCTAGTGCAG,9970 fluorescence intensity (a.u.)
17,ATTCTCAAAATCGAATTTGTTTTTATATTTCCCTTACTGTCGGAGTCACCTAGTGCAG,14700 fluorescence intensity (a.u.)
18,AGGGAGGAGTACATCTAGTAGTATAGGGGAGAGGGTGGGCCGGAGTCACCTAGTGCAG,11500 fluorescence intensity (a.u.)
19,TACTTATATTTACTTGCAGATCAGTTGCCTGCCAATACCGCGGAGTCACCTAGTGCAG,8390 fluorescence intensity (a.u.)
20,AACAGTTGACGCAGGTGGCAGAGTTGCTAGTTCTTGCCCTCGGAGTCACCTAGTGCAG,61500 fluorescence intensity (a.u.)
21,CGCGCTCTGCATGTCGGTCCGTCAACTTGATCGCGATTCTCGGAGTCACCTAGTGCAG,8590 fluorescence intensity (a.u.)
22,CATTCCTATCAAAATCCTACGTTTTTCCTATTCCTACGTTCGGAGTCACCTAGTGCAG,9840 fluorescence intensity (a.u.)
23,TCGCCGCTTTCCCTTTCTCCCCTGCGCTCTCACGTCAAACCGGAGTCACCTAGTGCAG,8970 fluorescence intensity (a.u.)

row,Sequence,binding signal
1,TCTTACTCTCTCCATCCCAAAATGTTTGACGCCGTTGACTCGGAGTCACCTAGTGCAG,13400 fluorescence intensity (a.u.)
2,GGAGTTCGTGGGGACGTTCATCCTCATCTTCTTCGCGACGCGGAGTCACCTAGTGCAG,9260 fluorescence intensity (a.u.)
3,GGCCATGCTTGAATCTCTCGCCTGACATTCAGACTTCAGACGGAGTCACCTAGTGCAG,8390 fluorescence intensity (a.u.)
4,CATTTTTCTAATTACAAAGTCCATTTCTTTTTATGTTTTCCGGAGTCACCTAGTGCAG,8830 fluorescence intensity (a.u.)
5,GGGTAGGAGGAGGTAATTGAGAGGTAATTCCTCCTTTAATCGGAGTCACCTAGTGCAG,9220 fluorescence intensity (a.u.)
6,CTCGATTCTTCTGCAGCTGGGCGGGAGGGGAGGCGTGGCGCGGAGTCACCTAGTGCAG,18300 fluorescence intensity (a.u.)
7,ATTTCACATGGCAAGATCCACGATGACTGAATTATCACACCGGAGTCACCTAGTGCAG,8200 fluorescence intensity (a.u.)
8,ATGACTTTAATATGTTAGCTTTTCATGCATGTGTCAATTTCGGAGTCACCTAGTGCAG,8700 fluorescence intensity (a.u.)
9,TTACTCCTGGACCAGCATTGCTACAACTATCATTTTCTCCCGGAGTCACCTAGTGCAG,9840 fluorescence intensity (a.u.)
10,GCAACGCCGCCGTTTTCTTCGCCTCTCACAGAGACGACTCCGGAGTCACCTAGTGCAG,9200 fluorescence intensity (a.u.)
11,GCGGCGAAGCAGGGAGGAGGGAGGAGGAGGGGCGGCGGTGCGGAGTCACCTAGTGCAG,12100 fluorescence intensity (a.u.)
12,GTACTCCCTCCATCCCTAAATGTTTGACGCCGTTGACTTTCGGAGTCACCTAGTGCAG,16000 fluorescence intensity (a.u.)
13,GTGGTCCAATCACCCTTTGACCCTTCGCCTCCGTGGCGCCCGGAGTCACCTAGTGCAG,8500 fluorescence intensity (a.u.)
14,TTTCCTCCGTCCCTGAGCTGTACTCGCGCCAATCAATCATCGGAGTCACCTAGTGCAG,9570 fluorescence intensity (a.u.)
15,TACAAGCCCGTTGCCATCTCTACTCCGGCCTCCTAGTCCTCGGAGTCACCTAGTGCAG,9760 fluorescence intensity (a.u.)
16,GATGGCTACCTAGCTGACACGCAACGCCGGCCTCCGGATCCGGAGTCACCTAGTGCAG,10600 fluorescence intensity (a.u.)
17,GGAGATCTTATACCCGATTTTACTGTTGAGGATTGTGACTCGGAGTCACCTAGTGCAG,8640 fluorescence intensity (a.u.)
18,GTGTGGGTGGCAGGGTGTGTTGAGGAGGTGCCCGCGTTGCCGGAGTCACCTAGTGCAG,10300 fluorescence intensity (a.u.)
19,TCTTTGCAGGTCACTTCCGGGTGCTTCACATTCCGGTTAACGGAGTCACCTAGTGCAG,8890 fluorescence intensity (a.u.)
20,CAGCGGGCCCAGCAAGTCAGCCTCACATCTTCTTCTTCATCGGAGTCACCTAGTGCAG,8340 fluorescence intensity (a.u.)
21,TTCATAGCCGCCGCATCTCCTTCTCTTCGACTTTTCTCCTCGGAGTCACCTAGTGCAG,9080 fluorescence intensity (a.u.)
22,TTTTCATTGTGTTGTAGCCAACAGCCACATTGTTTTCTTTCGGAGTCACCTAGTGCAG,8080 fluorescence intensity (a.u.)
